Shown are actives, neighbours in structure and some others; about 2.9% of the full set was active somewhere.
KLK7 zymogen act: proKLK7 (human) activation, primary screen; P49862; purified proKLK7, EDANS-DABCYL substrate fluorescence; 100% is mature enzyme control, 0% vehicle; activation, % at 7 µM; 370,000 compounds, 0.9% hits; AID 652039;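 active means activation above the mean of all tested compounds plus 3 SD, computed per campaign excluding outliers beyond control limits, cut at about 13% in these data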
Target sequence (P49862 whole entry, looked up): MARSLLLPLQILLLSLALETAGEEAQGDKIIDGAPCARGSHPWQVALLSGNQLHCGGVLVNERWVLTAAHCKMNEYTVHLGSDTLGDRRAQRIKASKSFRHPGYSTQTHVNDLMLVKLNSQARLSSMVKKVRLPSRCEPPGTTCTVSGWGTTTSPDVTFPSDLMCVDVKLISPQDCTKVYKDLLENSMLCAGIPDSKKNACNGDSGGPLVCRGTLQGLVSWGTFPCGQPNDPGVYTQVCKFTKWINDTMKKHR
FAS-TE inh: blocks the thioesterase domain of human fatty acid synthase | recombinant FAS-TE, OMFH fluorogenic substrate, fluorescence endpoint | 360,000 compounds, 0.67% hits | P49327 | inhibition, % at 15 µM | AID 602261;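 active means compounds whose normalised, plate-corrected inhibition of enzyme fluorescence in the single-dose primary screen is 50% or more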;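 further: 0% = DMSO with enzyme and 100% = substrate without enzyme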
SMARCA2 activ: SMARCA2 function activation, primary screen; MG213 cells, MMTV-luciferase reporter, dexamethasone, overnight; activation, % at 9.1 µM; 370,000 compounds, 1% hits; in the data active means activation above about 7.8%;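 further: 0% = vehicle wells and 100% = reference activator wells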
GAA850 FXN act: frataxin GAA850 promoter activation; HEK293 lucGAA850 FXN promoter luciferase reporter, 24 h; percent of 10 µM SAHA response; activation, % at 6 µM; 360,000 compounds, 0.56% hits; AID 540364;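 active means activation above the average of all compounds screened plus 3 SD, cutoff fixed separately per campaign, cut at about 7.5% in these data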;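 further: 0% = DMSO wells and 100% = 10 µM SAHA wells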
FAS-TE conf: FAS thioesterase (human) inhibition, confirmation; shares compounds with FAS-TE inh; recombinant FAS-TE, OMFH fluorogenic substrate, fluorescence; inhibition, % at 15 µM; 2,300 compounds, 45% hits; AID 624325;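 active means compounds inhibiting the enzyme by at least 50% at 15 µM in any one of the replicates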;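 further: 0% = enzyme with DMSO only and 100% = wells lacking enzyme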
The depositor's hits bear a star; x = not tested or not shown.

SMILES	KLK7 zymogen act	FAS-TE inh	SMARCA2 activ	GAA850 FXN act	FAS-TE conf
S=c1[nH]nc(-c2ccc(Cl)cc2Cl)n1Cc1ccccc1	0	-3	-5	3	x
O=C(NNc1cccc([N+](=O)[O-])c1)/C(=C\c1cccnc1)NC(=O)c1ccccc1	0	66*	-2	-1	65*
Fc1nc(F)c(F)c(NCCCNc2c(F)c(F)nc(F)c2F)c1F	1	55*	1	0	57*
CC1(C)CN(CCc2ccccc2)C(=O)[C@H]1CC(=O)Nc1ccccc1	0	-4	2	-2	x
CC(C)Oc1ccc(S(=O)(=O)N2CCOCC2)cc1NC(=O)c1nn(C)c(=O)c2ccccc12	0	67*	-1	1	26
CC(C)(C)C(=O)NC(=S)NCCc1ccccc1	0	-10	2	5	x
CN1CCN(c2ccc(NC(=O)c3cc([N+](=O)[O-])ccc3N3CCOCC3)cc2)CC1	0	0	-2	-1	x
Cn1c(-c2cccc([N+](=O)[O-])c2)cnc1NCc1cccc([N+](=O)[O-])c1	0	55*	0	-2	28
Cc1ccc(C)c(OCC(=O)O/N=C(\N)c2cccnc2)c1	0	-4	6	1	x
CC(C)(C)c1ccc(C(=O)N2CCC2(C)C(=O)NS(=O)(=O)c2ccc(C#N)cc2)cc1 (stereo unspecified)	1	53*	0	0	65*
O=C(NNc1ccc([N+](=O)[O-])cc1[N+](=O)[O-])C1C2CCCCC21 (stereo unspecified)	0	62*	1	1	23
Cc1noc(C)c1COC(=O)c1ccc2ccccc2n1	0	0	0	1	x
O=C(O)c1cccc2cc(-c3ccccc3)oc(=O)c12	1	-6	-1	0	x
COc1ccccc1-n1c(=O)c(C#N)c(-c2ccc([N+](=O)[O-])cc2)c2cc(C(=O)c3ccccc3O)cnc21	-1	89*	6	-4	14
CN1CCN(c2nc(-c3ccc(Cl)cc3)cc(=O)[nH]2)CC1	0	-3	-1	-1	x
O=C(c1cccc(S(=O)(=O)N2CCCC2)c1)c1cccc(S(=O)(=O)N2CCCC2)c1	0	54*	0	-1	48*
O=C(/C=C/c1ccc2c(c1)OCO2)c1cccnc1	0	-7	-2	2	x
Oc1c(/C=N/c2ccccn2)sc2ccccc12	-1	-5	1	6	x
COc1ccc(CNC(=O)/C=C/c2cc([N+](=O)[O-])ccc2OC(F)F)cc1	-1	82*	1	-1	65*
Cc1ccc2c(c1C)-c1c(ccc(C)c1C)C(=O)C2=O	-3	61*	-6	-3	56*
COc1ccc2c(c1)CCc1cn3nc(C)cc3nc1-2	6	4	-3	0	x
O=C1c2cccc3cccc(c23)C(=O)N1OS(=O)(=O)c1ccc(Cl)cc1	4	52*	-4	0	14
O=C(NCCc1ccccc1)/C(=C\c1cccc([N+](=O)[O-])c1)NC(=O)c1ccco1	0	83*	0	-2	77*
COc1ccc(C(=O)NCCNc2ncc(C(F)(F)F)cc2Cl)cc1[N+](=O)[O-]	0	53*	1	1	47*
CC1=C(C(=O)OCC(Br)(Br)Br)C(c2cccc([N+](=O)[O-])c2)NC(=O)N1CCCC(=O)O (stereo unspecified)	0	56*	-1	1	65*
SMILES	KLK7 zymogen act	FAS-TE inh	SMARCA2 activ	GAA850 FXN act	FAS-TE conf
CCCC(C)C(=O)Nc1cc([N+](=O)[O-])ccc1Cl (stereo unspecified)	-1	52*	-4	4	64*
CCc1ccc(S(=O)(=O)c2nnn3c2nc(N2CCOCC2)c2ccccc23)cc1	0	60*	0	1	36*
Nc1ccc(C(=O)OCC(=O)Nc2ccc3c(c2)OCO3)cc1[N+](=O)[O-]	0	-4	4	3	x
CN(CC1CCCN(CCc2ccc(F)cc2)C1)C(=O)CCC(F)(F)F (stereo unspecified)	0	-4	3	1	x
CC(=O)Nc1ccc(NC(=O)c2ccc(COc3ccc(C)cc3)o2)cc1	3	-1	0	3	x
O=C(O)c1cccc(NC(=O)c2cn(-c3ccccc3)nc2-c2ccncc2)c1	0	x	5	-1	x
Fc1ccc(/C=N/NC(=S)Nc2cccnc2)cc1	0	0	0	-2	x
O=C(Nc1ccccc1C(F)(F)F)N1CCC(n2c(=O)[nH]c3ccccc32)CC1	0	-4	-2	-2	x
O=C(Cn1ncc(N2CCOCC2)c(Cl)c1=O)c1ccc(Cl)cc1	-1	-3	1	0	x
O=C(CSc1nc2ccccc2c(=O)n1-c1ccc(F)cc1F)Nc1ccc2c(c1)CCC2	0	54*	0	-4	12
OC1CCCN(Cc2nc(Cc3ccccc3Cl)no2)C1 (stereo unspecified)	0	-12	1	1	x
COc1cc(/C=N/NC(=O)c2ccc3ccccc3c2)ccc1Oc1ccc([N+](=O)[O-])cn1	-1	52*	1	-2	12
Cc1cc(=O)oc2cc3c(cc12)OCCO3	8	-4	1	2	x
O=C(O)c1cc(-c2ccc(/C=N/NC(=S)Nc3ccccc3)o2)ccc1Cl	-1	50*	-1	0	55*
C=CCn1c(O)c(N=NC(=S)Nc2ccccc2F)c2cc(S(=O)(=O)N3CCOCC3)ccc21	-1	59*	7	5	16
COc1cc([N+](=O)[O-])cc(/C=N/NC(=O)c2cc(C)nc3ccccc23)c1O	0	54*	-3	-1	67*
O=C(NCCc1ccccc1)C(c1cccs1)N(C(=O)CCl)c1ccc(Cl)cc1 (stereo unspecified)	0	56*	-12	-9	54*
COc1ccc(/C=C(/NC(=O)c2ccc([N+](=O)[O-])cc2)C(=O)NC(C)(C)C)cc1	0	70*	0	1	55*
COC(=O)C1CCN(C(=O)COC(=O)c2cc([N+](=O)[O-])ccc2N2CCOCC2)CC1	0	69*	-2	2	71*
CC1CN(C(=O)c2cc3cc(F)ccc3[nH]2)CC(C)O1 (stereo unspecified)	0	-3	2	3	x
COC(=O)C1=C(C)N(C)C(=O)NC1c1ccsc1 (stereo unspecified)	0	-10	-3	1	x
COC(=O)c1ccc(CSC2=NC[C@@H]3[C@@H]4C(=O)N(Cc5ccccc5)C(=O)[C@@H]4[C@](C)(C(=O)OC)N23)cc1	1	6	-2	4	x

Source: PubChem BioAssay
